64 compounds from PubChem BioAssay AID463212 (Sanford-Burnham Center for Chemical Genomics, 2010) can be followed below.

SMILES strings stand for the structures. The campaign covered roughly 330,000 compounds. About 4,400 (1.3%) were called active. This excerpt belongs to a sample that is enriched for actives. Unmarked numbers belong to inactive results.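 Rule for the calls: active = growth inhibition of the mutant yeast at or above 50%; inactive = the rest.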

A short description of the assay: growth inhibitors of tim23-1 mutant yeast, primary screen, luminescence, uHTS (AID 463212).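 Note: temperature-sensitive mutant grown at 25 °C; plate controls were DMSO-treated mutant yeast for no effect and medium wells lacking yeast for full effect.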 Particulars: S. cerevisiae tim23-1 growth, BacTiter-Glo luminescence, 24 h; at 20 µM; stronger effect = higher value.
As usually defined, the inhibition is the drop in the measured response relative to a control, in per cent. With `O=C(/C=C/c1cccc(C(F)(F)F)c1)N1CCN(c2ccccn2)CC1`, the inhibition is 37.6%. As for `Cc1cccc(NC(=O)Cn2cc(C(=O)c3ccco3)c3ccccc32)c1`, the inhibition is 7.71%. For the compound `CCC(=O)Nc1nc(C)c(C(=O)Nc2cccc(Cl)c2)s1`, the inhibition is 57.9% (active). The figure for `CCC(=O)Nc1ccc(C(=O)CSc2nnc(CNc3ccc(Cl)cc3)o2)cc1OC` is -7.17%. The result for `FC(F)(F)c1cccc(Nc2ncnc3ccccc23)c1` reads 94% (active); that for `CC1CCN(C(=S)c2cccc([N+](=O)[O-])c2)CC1`, 21.4%; that for `CCOC(=O)C[C@H]1c2ccc(C(F)(F)F)cc2S(=O)(=O)N1c1ccccc1`, 33.9%. The result for `CC(C)(C)c1ccc(C(=O)N2CCC(C(=O)N3CCCCC3)CC2)cc1` reads 13.5%. Take `Cc1cc(Nc2ccc(Br)cc2)nc2ccccc12`: the inhibition was 55.5% (active). The figure for `COc1ccc(-c2cc(C3CCN(c4ncccc4[N+](=O)[O-])CC3)[nH]n2)cc1` is 57.6% (active). The result for `C/C(=N\NC(=S)NCc1ccccc1)C1CCCCC1` reads 22.7%; that for `CC(C)(C)c1ccc(C(=O)NNC(=O)Cc2ccccc2)cc1`, 8.91%. The result for `CC(C)c1ccc(S(=O)(=O)N2CCN(C(C)C(=O)NC3CCCC3)CC2)cc1` (centres undefined) reads 13.4%; that for `O=S(=O)(Nc1ccc(-c2ccc(N3CCOCC3)nn2)cc1)c1cc(Cl)ccc1Cl`, 36%; that for `S=C(NNC(=S)NC1CC2CCC1C2)NC1CC2C=CC1C2` (centres undefined), 13.8%. For the compound `CCOC(=O)NC(=O)/C(C#N)=C\c1ccccc1`, the inhibition was 4.67%. Regarding `Cc1nn(CC(=O)N2CCCCC2)c(=O)c2nn(-c3ccccc3)c(C)c12`, the inhibition was 5.69%. As for `CSc1ccccc1-c1nnc(-c2ccc(Cl)cc2)o1`, the inhibition was 21.3%. The figure for `O=C1NC(c2ccccc2)Oc2ccccc21` (centres undefined) is 22.9%; for `CCOc1ccccc1NC(=O)c1cc(S(=O)(=O)N2CCC3(CC2)OCCO3)ccc1F` it is 24.5%; for `COc1ccc2c(c1)C(NS(=O)(=O)OCC(Cl)(Cl)Cl)CCC2` (centres undefined) it is 55.4% (active). For the compound `CC(C)c1ccc(S(=O)(=O)NC2CCCC2)cc1`, the inhibition is 23.4%. The result for `O=C(N/N=C\c1cc(Br)c(Br)o1)C1COc2ccccc2O1` (centres undefined) reads 50.2% (active); that for `CCCc1c(C(=O)O)cnn1-c1ccc(Cl)cc1`, 13.8%; that for `CN(c1ccc(OCC(=O)O)cc1)S(=O)(=O)c1ccc2ccccc2c1`, 3.8%. The result for `CN(CC(=O)Nc1ccccc1[N+](=O)[O-])Cc1ccc(Br)cc1` reads 1.11%; that for `Cc1ccc(C2CC(=O)NC(SCC(=O)OCc3ccccc3)=C2C#N)o1` (centres undefined), 59.1% (active). For `CC1Sc2ccc(C(=O)NCc3ccccc3Cl)cc2NC1=O` (centres undefined), the inhibition was 9.69%. The result for `COc1ccc(/C=N/N(C)C2=NS(=O)(=O)c3ccccc32)cc1OC` reads 1.27%. The result for `CCOc1ccccc1Oc1cn[nH]c1-c1ccc(OC)cc1O` reads -69.3%.

For the compound `Cc1ccc(/C=N/NC(=O)CN2CCN(Cc3ccccc3)CC2)s1`, the inhibition is 0.916%. As to `Cc1ccc(NNC(=O)c2c(F)cccc2Cl)cc1Cl`, the inhibition was 44.2%. The figure for `COCCCNc1nc2ccccc2nc1NS(=O)(=O)c1ccc(F)cc1` is 21.6%; for `COc1cc(C(=O)NCC(c2ccco2)N2CCCC2)ccc1OCc1ccccc1` (centres undefined) it is 2.02%. In the case of `C/C(=N/NC(=O)c1cc(Cl)ccc1O)C12CC3CC(CC(C3)C1)C2`, the inhibition is 54.5% (active). The figure for `Cc1cccc(/C=N/NC(=O)CNc2cccc3ccccc23)n1` is 17.8%; for `C[C@H]1CC[C@]2(O[C@@H](CCO)C[C@@H](O)[C@@H]2O)O1` it is 23.4%.

`Cc1ccnc(NC(=O)CCC(=O)N(CC(=O)NCCc2ccccc2)Cc2cccs2)c1`: the inhibition is 6.97%.

For `c1ccc(-c2csc(N3CCc4ccccc4C3)n2)cc1`, the inhibition was 14.4%. For the compound `COc1cc(NC(=O)c2cccs2)ccc1NC(=O)c1ccccc1Cl`, the inhibition is 55.3% (active). The figure for `CC1CCN(Cc2nc3c(c(=O)n(C)c(=O)n3C)n2CCc2ccccc2)CC1` is 5.06%.

For `O=C(NCCc1ccc(F)cc1)c1ccc(S(=O)(=O)N2CCCCC2)cc1`, the inhibition was 53.6% (active). Take `COc1cc(CC(=O)N/N=C/c2ccccc2)c([N+](=O)[O-])cc1OC`: the inhibition is 4.64%.

For the compound `COC(=O)c1sccc1NC(=S)Nc1ccc(C)cc1`, the inhibition was 22.6%. For `O=C(Cc1ccccc1)N1N=C(c2ccncc2)CC1(O)C(F)(F)F` (centres undefined), the inhibition is 9.71%. The figure for `CC(=O)NC(=S)Nc1ccc(NC(=O)c2cccnc2)cc1` is 16.1%; for `CCCc1c(C(=O)Nc2ccc(F)cc2)cnn1-c1ccccc1` it is 55.9% (active). For the compound `Cc1nc2sc(C(=O)c3ccccc3)c(N)c2c2c1CCCC2`, the inhibition is 51.8% (active). The figure for `C=CCn1nc(-c2ccccc2)c2c(C)onc2c1=O` is 6.39%; for `CCC(=O)N1CCN(c2ccccc2NC(=O)COc2cccc(C)c2C)CC1` it is 13.7%; for `Cc1cccc(NC(=O)Nc2cccc(Oc3c(F)c(F)c(F)c(F)c3F)c2)c1` it is 17%. The figure for `O=C(COc1ccc([N+](=O)[O-])cc1Cl)Nn1cnnc1` is 6.97%. The figure for `O=C(O)c1ccc(S(=O)(=O)N2CCC(Cc3ccccc3)CC2)cc1` is -3.54%. Regarding `CCN(CC)c1ccc(NC(=O)C2CCC(CNc3c(N4CCCC4)c(=O)c3=O)CC2)c(C)c1` (centres undefined), the inhibition was 2.65%. Take `CCOc1cccc(NC(=O)Cn2nc(-c3ccc4c(c3)OCCO4)ccc2=O)c1`: the inhibition was -11.4%. The figure for `Cc1ccccc1C(=O)NC(=S)Nc1ccc(N2CCN(C(=O)c3ccccc3)CC2)cc1` is -0.446%; for `CNC(=O)c1nnc(Cc2ccc(Cl)cc2)o1` it is 13.1%. The result for `COc1ccc(CCNC(=O)CN(c2ccccc2)S(C)(=O)=O)cc1` reads 10.1%; that for `O=C(N/N=C/c1ccco1)c1csc2c1CCCC2`, 22.8%; that for `CCOC(=O)N1CCN(CC(=O)n2c(C)c(C)c3ccccc32)CC1`, 30.5%.

Turning to `NC(=O)C1CCN(C(=O)c2cn(-c3ccccc3)nc2-c2cccnc2)CC1`, the inhibition is -6.01%.

Regarding `Cc1csc(NC(=S)Nc2cccc(Cl)c2)n1`, the inhibition was 48.7%. The figure for `Cc1cccc(N2CCN(C(=O)/C=C/c3ccco3)CC2)c1C` is 38.9%. As for `Clc1ccc(C2CC(c3cccs3)n3ncnc3N2)cc1Cl` (centres undefined), the inhibition is 50.5% (active).
